Source: PubChem BioAssay (NCATS)
Where “and” joins values, the source holds several entries; their conditions need not be identical. Equal values may be shown once. Inconclusive results are not listed. Calls of active or inactive are those of the source. Unless noted, calls come from the whole dose curve; as a rule, active = well fitted curve in the direction sought with a large enough effect; inconclusive = small, poorly fitted or top-dose-only effect, or another doubt; inactive = no such curve, though single readings can be large; an effect the other way counts as inactive or inconclusive.

How the values were obtained:
[1] = Cell Viability - Jurkat (AID 426;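 active = dose-dependent loss of cell ATP signal giving a full or clear fitted curve, ranked by lower potency value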;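 note: potency is the fitted concentration of half-maximal effect; cells exposed to compound for 40 hours at 37 °C before ATP read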); settings: qHTS
How it was run: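 Cells of the human T-cell leukemia line Jurkat (E6-1) are seeded at 5000 per well, treated with compound across a concentration range for 40 hours at 37 °C, then lysed with CellTiter-Glo; luminescence reports ATP.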

[2] = Cell Viability - H-4-II-E (AID 543); settings: H-4-II-E rat hepatoma viability; series mostly up to 92.2 µM; note: % is set by controls: 0 for no effect and ±100 for the full control effect; nearly all actives have a fitted effect of over 35% in size
How it was run: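 Cells seeded at 1500 per well and rested 5 hr; compounds added; 40 hr incubation at 37 °C; CellTiter-Glo added, 20 min at room temperature; luminescence read. Hill-equation fits gave AC50.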

[3] = MultiTox-Fluor Cytotoxicity Assay - LYMP1-001 - Live Cells (AID 947); settings: LYMP1-001 lymphoblastoid cells, live-cell protease fluorescence viability; series mostly up to 92.2 µM;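 note: 0% = DMSO only and full inhibition = tetraoctylammonium bromide control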
[4] = MultiTox-Fluor Cytotoxicity Assay - LYMP1-002 - Dead Cells (AID 960); settings: LYMP1-002 lymphoblastoid cells, dead-cell protease fluorescence; series mostly up to 46.1 µM;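 note: 0% = DMSO and 100% = tetraoctylammonium bromide; nearly all actives have a fitted effect of over 60% in size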
How it was run: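 Cells were plated, rested 5 hr, then treated with compound dilution series for 16 hr at 37 C. After adding substrate reagent and 60 min at room temperature, dead-cell protease fluorescence gave concentration-response curves fitted by the Hill equation.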

[5] = Cell Viability - LYMP2-018 (AID 985); settings: LYMP2-018 lymphoblastoid cells, viability (qHTS); series mostly up to 92.2 µM;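 note: compound exposure lasted 24 hr at 37 °C; plate controls were DMSO only for no effect and tetraoctylammonium bromide at 92 µM for full effect; nearly all actives have a fitted effect of over 50% in size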
How it was run: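 Seed 2500 lymphoblastoid cells per well, incubate 5 hr at 37 C, add compound and incubate 24 hr at 37 C, add CellTiter-Glo, wait 30 min at room temperature, then read luminescence.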

[6] = Cell Viability - LYMP2-020 (AID 986); settings: series mostly up to 92.2 µM;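 note: cells exposed to compound for 24 h at 37 °C; plate controls were DMSO only for no effect and tetraoctylammonium bromide at 92 µM for full effect; nearly all actives have a fitted effect of over 55% in size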
How it was run: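 Seed 2500 cells per well and incubate 5 hr at 37 C. Add compounds at a concentration series and incubate 24 hr at 37 C. Add CellTiter-Glo, wait 30 min at RT, read luminescence, and fit a Hill curve for AC50.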

[7] = Cell Viability - LYMP2-022 (AID 987); settings: LYMP2-022 lymphoblastoid cell viability; series mostly up to 92.2 µM;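 note: 0% = DMSO alone and full effect = tetraoctylammonium bromide at 92 µM; nearly all actives have a fitted effect of over 55% in size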
How it was run: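 Cells were seeded at 2500 per well, rested 5 hr at 37 C, and treated with titrated compounds for 24 hr at 37 C. Cellular ATP was then quantified by luciferase luminescence, and AC50 values were derived from Hill-modelled concentration-response curves.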

[8] = Cell Viability - LYMP2-024 (AID 988); settings: LYMP2-024 lymphoblastoid cell viability; series mostly up to 92.2 µM;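 note: plate controls were DMSO only for no effect and 92 µM tetraoctylammonium bromide for full effect; nearly all actives have a fitted effect of over 60% in size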
How it was run: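 qHTS cytotoxicity, human lymphoblastoid line, complete medium; 24 h cpd treatment, 37 C; CellTiter-Glo ATP luminescence readout; tetraoctylammonium bromide positive control; AC50 via Hill fit.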

[9] = Cell Viability - LYMP2-026 (AID 989); settings: LYMP2-026 lymphoblastoid cell viability, qHTS; series mostly up to 92.2 µM;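 note: cells exposed to compound for 24 h at 37 °C; % is set by controls: 0 for no effect and ±100 for the full control effect; nearly all actives have a fitted effect of over 50% in size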
How it was run: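 Cells are seeded at 2500 per well and held 5 hr at 37 C. Compounds are added in concentration series for 24 hr, then CellTiter-Glo reagent is applied and luminescence read.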

[10] = Cell Viability - LYMP1-002 - Assay at 24 hr (AID 993); settings: LYMP1-002 lymphoblastoid cells viability; series mostly up to 92.2 µM; note: % is set by controls: 0 for no effect and ±100 for the full control effect
How it was run: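 Acute toxicity is measured as concentration-dependent loss of cellular ATP in a human lymphoblastoid line (Coriell LYMP1-002) after 24 h treatment in complete medium. ATP is quantified by luciferase luminescence and AC50 derived by Hill modelling.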

[11] = Cell Viability - LYMP1-002 - Assay at 40 hr (AID 994); settings: LYMP1-002 lymphoblastoid cell viability; series mostly up to 92.2 µM;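 note: 0% = DMSO only and full inhibition = 92 µM tetraoctylammonium bromide; nearly all actives have a fitted effect of over 60% in size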
How it was run: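 Cells are plated at 2500 per well and rested 5 hr at 37 C. Compounds are added and incubated 40 hr at 37 C. CellTiter-Glo reagent is added for 30 min at room temperature before luminescence is read.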

[12] = target: Estrogen receptor (Homo sapiens) (UniProt P03372); experiment: qHTS assay for small molecule antagonists of estrogen receptor alpha signaling (AID 588513; active = well fitted curve in the direction sought with a large enough effect in the signal ratio, with a control signal flat, not every such curve was filed as active; the % refers to the signal ratio; note: % is set by controls: 0 for no effect and ±100 for the full control effect); settings: ER-alpha-UAS-bla HEK293, beta-lactamase ratio, antagonist mode; series mostly up to 76.9 µM
How it was run: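 Beta-lactamase reporter, antagonist mode, HEK 293 GripTite cells; 0.5nM E2 stimulus, 18 h, 37 C; CCF4 dye 2 h RT; fluorescence. IC50 and efficacy from Hill fits, normalized to E2 and DMSO.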

[13] = target: Vitamin D3 receptor (Homo sapiens) (UniProt P11473); experiment: qHTS assay for small molecule antagonists of vitamin D receptor signaling (AID 588541; calls by dose curve;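 note: receptor activated by calcitriol during compound treatment; % is set by controls: 0 for no effect and ±100 for the full control effect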); settings: HEK293T VDR-UAS-bla, beta-lactamase ratio, antagonist mode; series mostly up to 76.7 µM
How it was run: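 VDR-UAS-bla HEK293T cells (2000/well, 2% charcoal-stripped FBS) were treated with titrated compounds plus 1-alpha,25-dihydroxyvitamin D3 (50 nM or 3 nM final) for 16 h at 37 C. CCF4 beta-lactamase fluorescence was read; Hill fits gave IC50.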

[14] = target: Vitamin D3 receptor (Homo sapiens) (UniProt P11473); experiment: qHTS assay for small molecule agonists of vitamin D receptor signaling (AID 588543; calls by dose curve;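 note: 0% = DMSO basal and 100% = reference agonist control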); settings: HEK293T VDR-UAS-bla, beta-lactamase ratio, 16 h; series mostly up to 76.8 µM
How it was run: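 β-lactamase reporter, VDR-UAS-bla HEK293T, agonist mode. Cells plated 5 h at 37 °C, compound titration 16 h at 37 °C, CCF4 dye 2 h RT, ratio 460/530 nm. Hill fit → EC50, efficacy vs 50 nM 1α,25-(OH)2D3.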

[15] = target: Nuclear receptor ROR-gamma (Homo sapiens) (UniProt P51449); experiment: qHTS assay for small molecule antagonists of the retinoid-related orphan receptor gamma (ROR-gamma) signaling pathway (AID 651802); settings: ROR-gamma antagonist cell reporter assay; series mostly up to 92.2 µM;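 note: CHO cells with doxycycline-induced ROR-gamma expression; % is set by controls: 0 for no effect and ±100 for the full control effect; nearly all actives have a fitted effect of over 60% in size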
How it was run: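 Steps: cells dispensed; compound or DMSO transferred by pin tool; doxycycline added to induce the ROR response element-driven luciferase; plates held 16hr at 37C; ONE-Glo added and luminescence measured.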

[16] = qHTS assay for small molecule agonists of the antioxidant response element (ARE) signaling pathway measured by Nrf2-dependant transcriptional activity (AID 720636; active = well fitted curve in the direction sought with a large enough effect in the repeat runs; an effect the other way counts as inactive or inconclusive;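 note: HepG2 cells with an ARE-driven luciferase reporter; % of control where 0% means no effect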); settings: ARE-luc HepG2, Nrf2 luciferase reporter, 16 h; series mostly up to 92.4 µM
How it was run: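 Nrf2-dependent transcription is measured in ARE-luc HepG2 cells: compound is applied for 16 hr at 37 C after a 6 hr attachment period, and luciferase activity is quantified by luminescence using ONE-Glo.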

[17] = qHTS assay for small molecule antagonists of the retinoid-related orphan receptor gamma (ROR-gamma) signaling pathway - cell viability counter screen (AID 720652; active = well fitted curve in the direction sought with a large enough effect in the repeat runs; an effect the other way counts as inactive or inconclusive;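 note: CHO reporter cells with doxycycline-induced ROR-gamma expression; compound exposure lasted 16 hr before ATP read; % is set by controls: 0 for no effect and ±100 for the full control effect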); settings: RORgamma reporter cell line viability counter screen; series mostly up to 92.2 µM
How it was run: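 Steps: seed CHO cells bearing TET-inducible ROR and ROR response element-luciferase; rest 5 hr at 37 C; add compound, then doxycycline; incubate 16 hr; add CellTiter-Glo and read luminescence as ATP-based viability.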

[18] = target: Nuclear receptor subfamily 1 group I member 2 (Rattus norvegicus) (UniProt Q9R1A7); experiment: qHTS assay for small molecule activators of the rat pregnane X receptor (rPXR) signaling pathway (AID 651751; call rule not given here; note: 0% is about no effect); settings: rPXR reporter cells, luciferase (One-Glo), 24 h
[19] = target: Thyroid hormone receptor beta (Homo sapiens) (UniProt P10828); experiment: qHTS assay for small molecule agonists of thyroid hormone receptor beta signaling (AID 588545; calls by dose curve); settings: TR-UAS-bla GripTite HEK 293, beta-lactamase ratio, agonist mode, 18 h, percent of T3 response, DMSO as zero; series mostly up to 76.7 µM
How it was run: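 Agonist activity was read as beta-lactamase CCF4 fluorescence (405 ex, 460/530 em), scaled between DMSO (0%) and 10 nM T3 (100%), then Hill-fitted for EC50 and efficacy. HEK 293 TR-UAS-bla cells in 2% charcoal/dextran FBS medium were exposed 18 h at 37 C.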

[20] = target: Thyroid hormone receptor beta (Homo sapiens) (UniProt P10828); experiment: qHTS assay for small molecule antagonists of thyroid hormone receptor beta signaling (AID 588547; active = well fitted inhibition curve with a large enough effect in the signal ratio, with a control signal flat, not every such curve was filed as active; the % refers to the signal ratio); settings: TR-UAS-bla HEK293, beta-lactamase ratio, antagonist mode, 18 h
How it was run: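 TR-UAS-bla GripTite HEK293 cells in 2% charcoal/dextran FBS medium were preincubated 4 h at 37 C, given compound (0.59 nM to 92 uM) plus 0.4 nM T3 (final) for 18 h, then CCF4 for 2 h at RT; Hill fit gave IC50.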

Nuclear receptor subfamily 1 group I member 2 (Rattus norvegicus), sequence (Q9R1A7 whole entry, looked up): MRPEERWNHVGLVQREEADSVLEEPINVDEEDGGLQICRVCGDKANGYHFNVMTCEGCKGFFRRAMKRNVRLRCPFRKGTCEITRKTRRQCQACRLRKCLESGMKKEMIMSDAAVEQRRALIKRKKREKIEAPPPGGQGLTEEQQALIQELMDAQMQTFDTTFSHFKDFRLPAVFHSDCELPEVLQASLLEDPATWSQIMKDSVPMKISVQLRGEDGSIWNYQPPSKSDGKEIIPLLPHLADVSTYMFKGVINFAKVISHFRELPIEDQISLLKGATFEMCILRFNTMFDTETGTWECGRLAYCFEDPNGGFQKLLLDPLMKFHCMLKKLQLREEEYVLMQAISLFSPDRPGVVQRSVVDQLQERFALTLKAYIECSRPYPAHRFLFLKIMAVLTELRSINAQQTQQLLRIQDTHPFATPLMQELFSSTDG
Estrogen receptor (Homo sapiens), sequence (P03372 whole entry, looked up): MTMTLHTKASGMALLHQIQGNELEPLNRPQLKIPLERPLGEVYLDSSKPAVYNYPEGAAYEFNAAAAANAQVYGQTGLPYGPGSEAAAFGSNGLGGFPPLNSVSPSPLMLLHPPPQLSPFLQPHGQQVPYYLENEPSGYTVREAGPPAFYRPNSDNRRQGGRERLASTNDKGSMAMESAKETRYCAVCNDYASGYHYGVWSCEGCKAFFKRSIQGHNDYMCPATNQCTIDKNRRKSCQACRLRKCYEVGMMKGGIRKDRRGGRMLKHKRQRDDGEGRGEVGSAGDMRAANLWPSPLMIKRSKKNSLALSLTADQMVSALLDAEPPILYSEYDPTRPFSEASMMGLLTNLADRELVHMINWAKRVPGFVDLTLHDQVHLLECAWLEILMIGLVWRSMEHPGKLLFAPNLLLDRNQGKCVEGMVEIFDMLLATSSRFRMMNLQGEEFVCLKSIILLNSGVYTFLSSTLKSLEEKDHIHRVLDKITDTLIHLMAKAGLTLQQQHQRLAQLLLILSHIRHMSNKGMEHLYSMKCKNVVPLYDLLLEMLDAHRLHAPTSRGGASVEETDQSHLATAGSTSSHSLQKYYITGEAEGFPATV
Nuclear receptor ROR-gamma (Homo sapiens), sequence (P51449 whole entry, looked up): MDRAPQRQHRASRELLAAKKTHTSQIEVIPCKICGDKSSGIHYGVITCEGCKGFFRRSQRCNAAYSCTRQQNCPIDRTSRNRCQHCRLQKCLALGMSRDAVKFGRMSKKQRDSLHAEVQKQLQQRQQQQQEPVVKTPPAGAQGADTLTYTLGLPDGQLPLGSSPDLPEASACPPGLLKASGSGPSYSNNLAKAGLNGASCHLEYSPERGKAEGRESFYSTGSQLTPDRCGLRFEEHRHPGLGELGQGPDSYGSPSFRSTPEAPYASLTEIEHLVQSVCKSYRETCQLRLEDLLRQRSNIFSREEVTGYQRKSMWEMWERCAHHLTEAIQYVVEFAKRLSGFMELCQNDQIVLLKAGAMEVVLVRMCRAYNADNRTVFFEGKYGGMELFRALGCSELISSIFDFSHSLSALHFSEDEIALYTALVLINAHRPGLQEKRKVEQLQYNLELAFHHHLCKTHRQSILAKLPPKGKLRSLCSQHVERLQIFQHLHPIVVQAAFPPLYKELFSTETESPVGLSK
Thyroid hormone receptor beta (Homo sapiens), sequence (P10828 whole entry, looked up): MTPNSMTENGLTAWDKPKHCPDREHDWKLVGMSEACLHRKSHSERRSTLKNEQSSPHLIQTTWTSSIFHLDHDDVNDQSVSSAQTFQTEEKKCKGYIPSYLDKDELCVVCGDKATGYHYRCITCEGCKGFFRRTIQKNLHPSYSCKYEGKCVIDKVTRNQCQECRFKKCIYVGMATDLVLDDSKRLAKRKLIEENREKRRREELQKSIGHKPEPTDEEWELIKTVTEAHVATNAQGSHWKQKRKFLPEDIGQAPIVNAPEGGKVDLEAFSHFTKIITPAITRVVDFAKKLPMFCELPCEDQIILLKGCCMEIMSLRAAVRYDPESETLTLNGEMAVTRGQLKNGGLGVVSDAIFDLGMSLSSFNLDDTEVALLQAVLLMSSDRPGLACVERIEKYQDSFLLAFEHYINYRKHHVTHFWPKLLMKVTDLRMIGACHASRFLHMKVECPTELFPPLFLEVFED
Vitamin D3 receptor (Homo sapiens), sequence (P11473 whole entry, looked up): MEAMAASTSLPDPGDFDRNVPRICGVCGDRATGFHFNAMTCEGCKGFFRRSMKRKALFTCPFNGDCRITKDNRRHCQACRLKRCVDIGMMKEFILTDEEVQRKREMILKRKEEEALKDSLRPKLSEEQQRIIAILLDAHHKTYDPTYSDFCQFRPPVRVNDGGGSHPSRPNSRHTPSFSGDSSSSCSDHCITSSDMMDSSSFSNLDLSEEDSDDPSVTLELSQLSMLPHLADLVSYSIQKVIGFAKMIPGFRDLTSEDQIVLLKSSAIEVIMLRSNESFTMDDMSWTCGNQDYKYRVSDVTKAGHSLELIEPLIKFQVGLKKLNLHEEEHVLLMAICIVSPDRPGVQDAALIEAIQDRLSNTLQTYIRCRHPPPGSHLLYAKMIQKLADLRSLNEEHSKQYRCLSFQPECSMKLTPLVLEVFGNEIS

O=C(O)c1ccccc1
inactive: Potency [1] > 92 µM | Potency [2] | Potency [3] | Potency [4] | Potency [5] | Potency [6] | Potency [7] | Potency [8] | Potency [9] | Potency [10] | Potency [11] | Potency [12] | outcome [13] | outcome [14] | Potency [15] | Potency [16] | Potency [17] | max response [18] -2.75%

C=CC(C)(CCC=C(C)C)OC(C)=O (stereo unspecified)
inactive: Potency [12] | outcome [13] | outcome [14] | outcome [19] | activity change % (negative = inhibition) [20] -2.58% | Potency [16] | max response [18] 1.82%

CCCCCCCCCCCCCC(=O)O
inactive: Potency [1] > 92 µM | Potency [2] | Potency [4] | Potency [5] | Potency [6] | Potency [7] | Potency [8] | Potency [9] | Potency [10] | Potency [11] | Potency [12] | outcome [13] | outcome [14] | outcome [19] | activity change % (negative = inhibition) [20] 8.19% and 13.5% | Potency [15] | Potency [16] | Potency [17] | max response [18] -0.081% and -5.28%

COc1cc(/C=C/c2ccccc2)oc(=O)c1
inactive: Potency [1] > 92 µM | Potency [3] | Potency [4] | Potency [5] | Potency [6] | Potency [7] | Potency [8] | Potency [9] | Potency [10] | Potency [11] | Potency [12] | outcome [13] | outcome [14] | outcome [19] | activity change % (negative = inhibition) [20] -8.32% | Potency [15]

C=C(C)C1CC=C(C)C(O)C1 (stereo unspecified)
inactive: Potency [1] > 92 µM | Potency [2] | Potency [3] | Potency [4] | Potency [5] | Potency [6] | Potency [7] | Potency [8] | Potency [9] | Potency [10] | Potency [11] | Potency [12] | outcome [19] | activity change % (negative = inhibition) [20] 0.818% | Potency [15] | Potency [16] | Potency [17] | max response [18] 2.42%

C=CC(=C)CCC=C(C)C
inactive: Potency [1] > 92 µM | Potency [2] | Potency [3] | Potency [4] | Potency [5] | Potency [6] | Potency [7] | Potency [8] | Potency [9] | Potency [10] | Potency [11] | Potency [12] | outcome [13] | outcome [14] | activity change % (negative = inhibition) [20] 9.36% | Potency [15] | Potency [16] | Potency [17] | max response [18] 2.22%

CC1=C2[C@H](/C=C(\C)C(=O)O)CC[C@@H](C)[C@H]2CC1
inactive: Potency [2] | Potency [3] | Potency [4] | Potency [5] | Potency [6] | Potency [7] | Potency [9] | Potency [10] | Potency [11] | Potency [12] | outcome [13] | outcome [14] | outcome [19] | activity change % (negative = inhibition) [20] 11.8% | Potency [16] | Potency [17] | max response [18] -3.01%

COc1ccc(/C=C/c2cc(OC)cc(=O)o2)cc1
inactive: Potency [1] > 92 µM | Potency [2] | Potency [3] | Potency [5] | Potency [6] | Potency [7] | Potency [8] | Potency [9] | Potency [10] | Potency [11] | Potency [12] | outcome [13] | outcome [14] | outcome [19] | activity change % (negative = inhibition) [20] -10.8% | Potency [15] | Potency [17]

CCCCCCCCCCCC(=O)O
inactive: Potency [1] > 92 µM | Potency [2] | Potency [3] | Potency [4] | Potency [5] | Potency [6] | Potency [7] | Potency [8] | Potency [9] | Potency [10] | Potency [11] | outcome [19] | Potency [15] | Potency [16] | Potency [17] | max response [18] -4.75% and -1.77%

C=CCc1ccc(OC)c(OC)c1
inactive: Potency [1] > 92 µM | Potency [2] | Potency [3] | Potency [4] | Potency [5] | Potency [6] | Potency [7] | Potency [8] | Potency [9] | Potency [10] | Potency [11] | outcome [13] | outcome [14] | outcome [19] | activity change % (negative = inhibition) [20] 11.4% | Potency [15] | Potency [16] | Potency [17] | max response [18] -0.697% and 1.19%
